# A selection: hits, their analogues and other compounds. The true share with any hit is near 2.8%.
# HTT ATP protect – Huntington cell model cytoprotection by ATP luminescence; Potency, µM (top dose mostly 56.4 µM), without a hit: cytoprotection (ATP increase), most hits filed as activators; PC12 HTT-Q103 induced, cytoprotection, ATP luminescence, 40 h; AID 1471; hit rate 0.14% among 230,000; note: % of control where 0% means no effect; nearly all actives have a fitted effect of over 45% in size
#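 ATP quantification (ATPlite) reports survival of PC12 cells in which tebufenozide, 100 nM final, switches on Htt exon 1 with 103 glutamines linked to GFP; compounds are titrated.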
# S2 tox – reduces viability in counter-screen for ATXN expression inhibitors. S2 cells (HEK-293 line with an ATXN2-luciferase reporter) viability, CellTiter-Fluor protease fluorescence, 24 h. Potency, µM (top dose mostly 56.7 µM), most hits filed as cytotoxic. hit rate 0.49% among 400,000; note: nearly all actives have a fitted effect of over 40% in size
# TGFb SMAD3 inh – blocks TGF-b signaling; HepG2 CAGA-GFP TGF-b/SMAD3 reporter, GFP fluorescence, 18 h; TGF-beta stimulated, 500 pg/mL final; Potency, µM (top dose mostly 46.1 µM), inactives show at the top dose activity, negative = inhibition, most hits filed as inhibitors; AID 588855; hit rate 1.2% among 410,000; note: % is set by controls: 0 for no effect and ±100 for the full control effect; nearly all actives have a fitted effect of over 65% in size
#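 Per well, imaged GFP fluorescence of HEPG2 CAGA-GFP cells gives the signal; cells get compound, then TGF-beta (500 pg/mL final), 18 h at 37 degrees C; %Activity versus -TGF-beta and +DMSO controls.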
# HTT aggregate – mutant huntingtin aggregation inhibition. PC12 HttQ103-GFP aggregates, Acumen cytometry, 40 h. Potency, µM (top dose mostly 46.1 µM), for inactives: at the top dose activity change, negative = inhibition, hits mostly inhibitors. hit rate 1.1% among 220,000; note: % is set by controls: 0 for no effect and ±100 for the full control effect; nearly all actives have a fitted effect of over 60% in size
#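 PC12 cells stably carrying ecdysone-inducible HTT exon 1 Q103–GFP were induced with tebufenozide (100 nM final) and treated with library compounds in titration. GFP aggregates in lysates were counted by laser scanning cytometry.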
# HepG2 tox – counter-screen for TGF-b inhibitors: cytotoxicity in HepG2 cells | HepG2 CAGA-GFP viability, ATP luminescence, 18 h | Potency, µM (top dose mostly 46.1 µM), without a hit: at the highest dose activity change, negative = cytotoxicity, usual class: cytotoxic | hit rate 0.76% among 410,000 | AID 588856
#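 CellTiter-Glo luminescence gave cytotoxicity after 18 hours at 37 degrees C. The cells were HepG2 CAGA-GFP in 1% FBS DMEM, stimulated with 500 pg/mL TGF-beta after compound addition. %Activity was normalised to no-cell wells (complete cell-killing) and DMSO (no toxicity), and curves were fitted and classified.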
# ATXN2 expr inh – reduces ATXN2 reporter expression in HEK-293 cells; HEK-293 ATXN2-luciferase reporter, luminescence, 24 h; Potency, µM (top dose mostly 57 µM), inactives show top-dose activity change, negative = inhibition, hits mostly inhibitors; hit rate 0.72% among 360,000; AID 1745845; note: % is set by controls: 0 for no effect and ±100 for the full control effect; nearly all actives have a fitted effect of over 55% in size
#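 qHTS (up to 57 uM final) was run with 24 h compound exposure of reporter cells at 37 °C. Each well was multiplexed: SteadyGlo luminescence measured ATXN2-luciferase expression after a fluorogenic Gly-Phe-AFC viability readout (25 uM final).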
# Numbers without * were called inactive; i = inactive; ? = inconclusive; · = no result given; ! = not confirmed by another sample; [ ] = another dose, or the depositor's remark. Calls come from the whole dose curve; as a rule, active = well fitted curve in the direction sought with a large enough effect; inconclusive = small, poorly fitted or top-dose-only effect, or another doubt; inactive = no such curve, though single readings can be large; an effect the other way counts as inactive or inconclusive. Potency is the fitted concentration of half-maximal effect.
SMILES,HTT ATP protect,S2 tox,TGFb SMAD3 inh,HTT aggregate,HepG2 tox,ATXN2 expr inh
CCCC(=O)OCCNc1cc(Sc2nc3ccccc3[nH]2)c2nonc2c1[N+](=O)[O-],-59%[10 µM],?,?,?,6.3µM*,?
Cc1c(-c2ccc(O)cc2)n(Cc2ccc(OCCN3CCCCCC3)cc2)c2ccc(O)cc12,·,16µM*!,·,·,·,18µM*!
O=C(NCCCc1nc2ccccc2n1Cc1ccc(Cl)cc1)C1CCCCC1,·,?,10µM*,·,-30%,?
C/C(=N\NC(N)=S)C1=CCC2C3CC[C@H]4CC(O)CC[C@]4(C)C3CC[C@]12C (stereo partly specified),·,4.5µM*,?,·,-37%,·
COc1ccc(OCCn2c(NC(=O)c3ccco3)nc3ccccc32)cc1,17%,i,0%,10µM*,-32%,-11%
CCc1sc(-c2cc3cccc(OC)c3oc2=O)nc1-c1ccccc1,·,·,-4%,·,-7%,·
CCC(C(=O)N1CCN(c2ccc(OC)cc2)CC1)n1nc(C)n2c(cc3occc32)c1=O (stereo unspecified),·,?,10µM*,·,-20%,-33%
Cc1ccnn1CC(=O)N1CCOc2c(cc(-c3ncc(C(F)(F)F)cc3Cl)cc2OCC2CCCO2)C1 (stereo unspecified),·,i,·,·,·,·
O=C(N/N=C/c1cc(Cl)ccc1O)c1cccnc1,·,i,-2%,·,-22%,?
c1ccc(COc2ncnc3c2ncn3CCCNC2CCN(Cc3ccccc3)CC2)cc1,·,·,14µM*,·,16µM*,25µM*
CCCCCCCCCCS(=O)(=O)N/N=C/c1ccc(O)cc1,16%[10 µM],i,13µM*,15%,-94%,-31%
COc1ccc(OC)c(-c2nnc3ccc(-c4ccc(OC)c(O[C@@H]5CCOC5)c4)nn23)c1,·,·,·,·,·,27µM*
CCCCCN1CSC(=S)N(Cc2ccccc2)C1,8%[0.074 µM],?,10µM*,14%,-9%,-30%
COc1ccc(S(=O)(=O)NCc2cccnc2)cc1,·,i,0%,·,25%,-42%
Cc1ccc(-c2nnc(Nc3ccc(Cl)c(Cl)c3)c3ccccc23)cc1S(=O)(=O)NCCO,·,?,11µM*,·,-29%,?
CCN(CC)c1ccc(/C=C(\C#N)c2nc(-c3cccs3)c(NC(C)=O)s2)cc1,3%[10 µM],·,·,13µM*,·,·
COC(=O)C(C(=O)OC)[C@@H](NC(=O)OCc1ccccc1)c1ccccc1,13%,·,·,·,·,·
CN1CCN/C1=C(/C(Cl)=C(Cl)Cl)[N+](=O)[O-],-27%,i,11%,16µM*,12%,-10%
C/C(N)=C(/C#N)C(=O)CSc1nnc(SCc2ccc(Cl)cc2)s1,-4%[10 µM],i,-3%,11µM*,-6%,-16%
COc1ccccc1OCCSc1nc(-c2ccc(C(C)(C)C)cc2)nc2cc(=O)[nH]n12,·,?,?,·,-55%,?
C[C@H]1C[C@@H]2[C@H]3CCC4=CC(=O)C=C[C@@]4(C)[C@]3(Cl)[C@@H](Cl)C[C@]2(C)[C@]1(O)C(=O)COP(=O)(O)O,-5%[10 µM],·,·,·,·,·
COc1cc2c(cc1OC)CN(C(=O)[C@H](C)N[C@@H](CCc1ccccc1)C(=O)O)[C@H](C(=O)O)C2,·,i,·,·,·,10%
CCCCC(CC)Cn1c(N)c(C#N)c2nc3ccccc3nc21 (stereo unspecified),-18%,i,?,12%[9.22 µM],14µM*,-18%
O=C1C[C@H]2C=CCc3cccc(c32)CN1Cc1ccc(Br)cc1,·,·,-15%,·,-22%,·
O=C(NCCc1ccc(Cl)cc1)c1ccc(CS(=O)Cc2cccc(Cl)c2)o1 (stereo unspecified),·,·,8.9µM*,·,-19%,·
SMILES,HTT ATP protect,S2 tox,TGFb SMAD3 inh,HTT aggregate,HepG2 tox,ATXN2 expr inh
OCC(O)C[n+]1cccc(Br)c1 (stereo unspecified),·,·,16%,·,-20%,·
CN(C)c1ccc(/C=C2\C=Cc3ccccc32)c(Cl)c1,·,·,-13%,·,-24%,·
O=C[C@@H]1CCCN1C(=O)[C@@H]1CCCN1C(=O)OCc1ccccc1,-24%,·,·,·,·,·
O=C(/C=C/c1ccccc1Cl)c1cccnc1,-15%,i,?,-4%,11µM*,5%
Cn1c(N)c(C(=O)COC(=O)c2cc(-c3ccco3)nc3ccccc23)c(=O)n(C)c1=O,-39%,?,1%,2%,-45%,-17%
COC(=O)C[C@H]1c2cc(C(F)(F)F)ccc2S(=O)(=O)N1C1CCCCC1,·,i,?,·,-4%,-5%
COC(=O)[C@](C)(N)Cc1ccc(O)cc1,-8%[1.9 µM],·,·,·,·,·
CCc1nc2c(OCCC3CCCCC3)cccn2c1N(C)C(=O)c1ccc(C)cc1,·,?,?,·,20µM*,?
O=Cc1cc(N=Nc2ccccc2Cl)ccc1O,-47%[10 µM],34µM*,?,-7%[9.22 µM],-17%,-32%
COc1ccc2[nH]c(-c3ccc(C)cc3)cc(=O)c2c1,·,i,1%,-18%,-9%,18µM*
CC=C(C)C(=O)O[C@H]1C(C)=C[C@]23C(=O)[C@@H](C=C(CO)[C@@H](O)[C@]12O)[C@H]1[C@@H](C[C@H]3C)C1(C)C,·,·,·,·,·,-15%
CN(C)c1nc(Cc2ccc(NC(=O)c3ccc(C(F)(F)F)cc3)cc2)nc(N(C)C)c1CC(=O)O,·,·,·,·,·,2%
CCCCC(CC)CCC(CC(C)C)OS(=O)(=O)O (stereo unspecified),-5%,i,·,1%,·,·
Cc1ccc(Nc2cc(C)nc3nc(C)nn23)cc1,-15%,i,-9%,8%,-12%,-5%
CCCCC(CCCCl)C(=O)Nc1ccccc1 (stereo unspecified),4%[10 µM],i,-6%,-1%[9.22 µM],20%,-23%[11.3 µM]
Cc1nn(-c2ccccc2)c(C)c1CC(=O)NCC1Cc2cc(F)cc(-c3cccnc3)c2O1 (stereo unspecified),·,i,·,·,·,·
COc1ccccc1-c1cccc([C@@H]2C[C@H]3[C@H](CON3C)CN2Cc2ccccc2)c1,·,?,?,·,-21%,-17%
Cc1nc2c(OCCC3CCCCC3)cccn2c1N(C)C(=O)CCC1CCCC1,·,?,16µM*,·,18µM*,?
COc1ccc(C2c3ccc4ccccc4c3Oc3ncn(CCN(C)C)c(=N)c32)cc1 (stereo unspecified),·,?,16µM*,·,-80%,-29%
CN(C)CCCNC(=O)C[C@H]1C[C@H](C(=O)N2CCCCC2)[C@@]2(CCc3ccccc3)c3[nH]c4cc(-c5ccco5)ccc4c3CCN2C1=O,·,28µM*,?,·,14µM*,?

# Screening results: PubChem BioAssay, National Center for Advancing Translational Sciences (NCATS)
